Source: PubChem BioAssay (NCATS)
Inconclusive results are not listed. Activity calls are given as the source filed them. Calls come from the whole dose curve; as a rule, active = well fitted curve in the direction sought with a large enough effect; inconclusive = small, poorly fitted or top-dose-only effect, or another doubt; inactive = no such curve, though single readings can be large; an effect the other way counts as inactive or inconclusive.

Experiments:
[1] = qHTS for inhibitors of ER calcium dysfunction: SERCaMP assay screened against the NCATS CANVASS Library (AID 1347393);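 note: series mostly up to about 77 µM; lower secreted reporter signal means inhibitor of ER calcium depletion; nearly all actives have a fitted effect of over 40% in size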
How it was run: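 SH-SY5Y GLuc-SERCaMP, 1000 cells/well, 4 h attach; cpd 16 h, 37C/5% CO2; thapsigargin (added as 6x 600 nM) 4 h; coelenterazine; luminescence. Reduced reporter release = ER Ca stabilization.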

[2] = Vero-766 cells viability qHTS against the NCATS CANVASS Library: Counterscreen for Zika virus inhibition assay (AID 1347394); note: series mostly up to about 46 µM; nearly all actives have a fitted effect of over 60% in size
How it was run: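 Counterscreen for toxicity: Vero 766 cells exposed 72 h to an 11-point compound series, viability by CellTiter-Glo.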

[3] = qHTS for inhibitors of Wild type Zika virus screened against the NCATS CANVASS Library (AID 1347396);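 note: ATP luminescence of surviving cells so rescue from viral cell killing; series mostly up to about 46 µM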
How it was run: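 Vero 766 (African green monkey) cells, 1000 per well, attached overnight, then compounds were added in an 11-point series before wild-type Zika virus infection. After 72 h at 37C, cell viability was read as CellTiter Glo luminescence.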

[4] = Viability qHTS for inhibitors of the SERCaMP assay screened against the NCATS CANVASS Library (AID 1347400); note: series mostly up to about 92 µM; nearly all actives have a fitted effect of over 70% in size
How it was run: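 SH-SY5Y-GLuc SERCaMP MJH297-derived cells (1000 cells/well) were pre-incubated 4 h at 37C, then exposed to compounds for 48 h. Viability was read as CellTiter-Glo luminescence; bortezomib served as positive control.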

[5] = Redox Reaction Profiling qHTS: Assay Interference Panel against the NCATS CANVASS Library (AID 1347401)
How it was run: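 Compounds in 11-point series incubated with 5 uM resazurin and 200 uM DTT in 50 mM HEPES pH 7.3, 50 mM NaCl. Resorufin fluorescence (Ex 525/Em 598) read before and after 15 min in the dark.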

[6] = Primary qHTS for inhibitors of nuclear receptor binding SET domain protein 2 (NSD2) in an isogenic RCH-ACV NSD2 p.E1099K mutant (9B) (AID 1645876); note: nearly all actives have a fitted effect of over 70% in size
[7] = qHTS to identify inhibitors of the type 1 interferon - major histocompatibility complex class I in skeletal muscle: primary screen against the NCATS Mechanism Interrogation Plate v5.0 (MIPE) Libary (AID 1347411); note: nearly all actives have a fitted effect of over 65% in size
How it was run: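 Immortalized human C25cl48 myoblasts with HiBit knocked into endogenous HLA-B*08:01 were stimulated with 4.0 ng/ml IFN-beta and exposed to compounds (11-point 1:3 titration, top 46 uM final) for 24 hrs at 37 C; HiBiT lytic luminescence measured.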

[8] = qHTS to identify inhibitors of the type 1 interferon - major histocompatibility complex class I in skeletal muscle: primary screen against the NCATS LOPAC collection (AID 1347405);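 note: lytic HiBiT luminescence reporting HLA-B protein level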
How it was run: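 Immortalized human C25cl48 myoblasts with HiBiT knocked into endogenous HLA-B*08:01 were stimulated with 4.0 ng/ml IFN-beta and given compounds in a 7-point, 1:4.3 titration from 46 uM final; after 24 hrs, lytic HiBiT luminescence was read.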

[9] = qHTS for inhibitors of adenylyl cyclases using a fission yeast platform: a pilot screen against the NCATS LOPAC library (AID 1347410)
How it was run: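 Inhibition of GNAS-stimulated AC9 activity in S. pombe was inferred from derepression of a PKA-repressed fbp1-GFP reporter, measured as cytometric fluorescence after 18 h at 30C with compounds at up to 57 µM.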

[10] = Validation qHTS assay for inhibitors of Activation Induced Cytidine Deaminase (AID): UDG Counterscreen signal (AID 1347427)
How it was run: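 Counterscreen read of UDG activity (2 U/mL, 4/3x) in the FRET deamination format with AID (1 uM, 4/3x), DJC20/DJC23 substrates (250 nM, 4x), 4 h at room temperature. NaOH stop, fluorescence at 560 ex/665 em.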

[11] = target: Single-stranded DNA cytosine deaminase (Homo sapiens) (UniProt Q9GZX7); experiment: Validation qHTS assay for inhibitors of Activation Induced Cytidine Deaminase (AID): AID signal (AID 1347429)
How it was run: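 AID and UDG were combined and compounds added at final up to 114 uM, then DJC20/DJC23 FRET substrate was added for 4 hr at room temperature. NaOH was then added for 30 min before fluorescence was read at 540/590 nm.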

[12] = Primary qHTS for inhibitors of La Crosse Virus (LACV) - induced cell death in SH-SY5Y cells (AID 1508616);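 note: top concentration of the series differs between compounds; higher means more rescue of cells from virus-induced death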
How it was run: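 Luminescent ATP readout (ATPLite 1step, 5 min room temperature) measured rescue from LACV-induced death after 6 days of infection at 0.01 MOI; normalized to infected DMSO wells and uninfected DMSO wells.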

[13] = target: Calcium and integrin-binding protein 1 (Homo sapiens) (UniProt Q99828); experiment: Validation qHTS for Identification of Calcium Integrin Binding protein 1 (CIB1) Competitor (AID 1508618)
How it was run: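 Fluorescence polarization with 1 uM CIB1-GST and 100 nM FITC-alphaIIb peptide in HEPES pH 7.4, NaCl, 5 mM CaCl2, Tween20. Compounds at up to 114 uM final, preincubated with protein 15 min; read after 15 min more at RT.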

[14] = Primary qHTS for small molecule stabilizers of the endoplasmic reticulum resident proteome: Secreted ER Calcium Modulated Protein (SERCaMP) assay (AID 1508630)
How it was run: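 GLuc-SERCaMP-expressing SH-SY5Y cells, pretreated 16 h with compound, are challenged with thapsigargin to empty ER calcium stores; after 4 h, coelenterazine is added directly to the medium and luminescence is imaged.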

Papain (Carica papaya) = Papain (Carica papaya) (UniProt P00784); experiment: Primary qHTS assay for inhibitors of the protease papain (AID 1645873);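 note: papain turnover of Z-FR-AMC read as the AMC fluorescence gain over 10 min; series mostly up to about 50 µM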

Measured: Potency

Sequence of Calcium and integrin-binding protein 1 (Homo sapiens) (Q99828 whole entry, looked up): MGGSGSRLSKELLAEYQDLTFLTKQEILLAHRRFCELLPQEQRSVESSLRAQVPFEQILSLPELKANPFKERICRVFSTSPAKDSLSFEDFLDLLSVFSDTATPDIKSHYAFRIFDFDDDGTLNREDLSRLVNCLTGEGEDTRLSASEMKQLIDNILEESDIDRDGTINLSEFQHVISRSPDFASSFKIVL
Sequence of Papain (Carica papaya) (P00784 whole entry, looked up): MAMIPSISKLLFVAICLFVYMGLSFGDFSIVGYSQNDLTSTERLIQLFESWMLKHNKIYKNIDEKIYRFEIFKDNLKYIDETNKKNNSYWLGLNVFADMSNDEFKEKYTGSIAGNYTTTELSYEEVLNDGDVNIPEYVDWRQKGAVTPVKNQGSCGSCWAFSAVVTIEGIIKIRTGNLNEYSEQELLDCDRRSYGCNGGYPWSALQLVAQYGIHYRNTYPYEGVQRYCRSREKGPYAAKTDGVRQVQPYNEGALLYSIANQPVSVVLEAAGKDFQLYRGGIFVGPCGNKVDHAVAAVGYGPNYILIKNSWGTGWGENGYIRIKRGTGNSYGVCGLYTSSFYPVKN
Sequence of Single-stranded DNA cytosine deaminase (Homo sapiens) (Q9GZX7 whole entry, looked up): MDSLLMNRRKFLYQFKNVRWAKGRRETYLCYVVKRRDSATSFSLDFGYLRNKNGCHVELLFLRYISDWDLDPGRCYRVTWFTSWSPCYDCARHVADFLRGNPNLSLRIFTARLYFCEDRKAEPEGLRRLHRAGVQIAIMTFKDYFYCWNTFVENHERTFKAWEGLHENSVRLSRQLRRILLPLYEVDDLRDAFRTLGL

O=C(O)Cc1c[nH]c2ccc(O)cc12
inactive: [1] | [2] | [3] | [4] | [5]

CC(=O)NCCc1c[nH]c2ccc(O)cc12
inactive: [2] | [3] | [4] | [6]

CC1=C(/C=C/C(C)=C/C=C/C(C)=C\C(=O)O)C(C)(C)CCC1
inactive: [7] | [6]

CCCc1c(OCCCOc2ccc(OCC(=O)O)cc2)ccc(C(C)=O)c1O
inactive: [7]

O=C(O)/C=C/c1ccc(O)c(O)c1
inactive: [8] | [9] | [10] | [11] | [12] | [13] | [14] | Papain (Carica papaya)

O=C(O)C1=CCCN(CCON=C(c2ccccc2)c2ccccc2)C1
inactive: [8] | [9] | [10] | [11] | [12] | [13] | [14] | Papain (Carica papaya)

COC1(C2=NCCN2)COc2ccccc2O1 (configuration not stated)
inactive: [8] | [9] | [10] | [11] | [12] | [13] | [14] | Papain (Carica papaya)

NC1(C(=O)O)CCCCC1
inactive: [8] | [9] | [10] | [11] | [12] | [13] | [14] | Papain (Carica papaya)

N[C@@H](CS(=O)O)C(=O)O
inactive: [8] | [9] | [10] | [11] | [12] | [13] | [14] | Papain (Carica papaya)

O=C(O)C1=CCNCC1
inactive: [8] | [9] | [10] | [11] | [12] | [13] | [14] | Papain (Carica papaya)

N[C@H](C(=O)O)[C@H](O)C(=O)O
inactive: [8] | [9] | [10] | [11] | [12] | [13] | [14] | Papain (Carica papaya)

CC(N)(C(=O)O)c1ccc(C(=O)O)cc1 (configuration not stated)
inactive: [8] | [9] | [10] | [11] | [12] | [13] | [14] | Papain (Carica papaya)

O=c1ccc2c(OCCCCc3ccccc3)c3ccoc3cc2o1
inactive: [8] | [9] | [10] | [11] | [12] | [13] | [14] | Papain (Carica papaya)

[Li+]
inactive: [8] | [9] | [10] | [11] | [12] | [13] | [14] | Papain (Carica papaya)

CN(C)C(=O)/N=N/C(=O)N(C)C
inactive: [8] | [9] | [10] | [11] | [12] | [13] | [14] | Papain (Carica papaya)

CCCn1c(=O)c2c(ncn2C)n(CCC)c1=O
inactive: [8] | [9] | [10] | [11] | [12] | [13] | [14] | Papain (Carica papaya)

NC1C=CC=C(C(=O)O)C1 (configuration not stated)
inactive: [8] | [9] | [10] | [11] | [12] | [13] | [14] | Papain (Carica papaya)

COC(=O)C(N)Cc1ccc(Cl)cc1 (configuration not stated)
inactive: [8] | [9] | [10] | [11] | [12] | [13] | [14] | Papain (Carica papaya)

CNc1cc(NS(=O)(=O)c2ccc(N)cc2)nc(NC)n1
inactive: [8] | [9] | [10] | [11] | [12] | [13] | [14] | Papain (Carica papaya)

O=C(O)c1cc2cc(F)ccc2[nH]1
inactive: [8] | [9] | [10] | [11] | [12] | [13] | [14] | Papain (Carica papaya)

Cn1c(=O)[nH]c2ncn(C)c2c1=O
inactive: [8] | [9] | [10] | [11] | [12] | [13] | [14] | Papain (Carica papaya)

N[C@H](C(=O)O)[C@H]1C[C@@H]1C(=O)O
inactive: [8] | [9] | [10] | [11] | [12] | [13] | [14] | Papain (Carica papaya)

CCCCCCCCCC[Si](C)(C)CCC(=O)NC(Cc1ccc(C)cc1)c1ccccc1 (configuration not stated)
inactive: [8] | [9] | [10] | [11] | [12] | [13] | [14] | Papain (Carica papaya)

CCSC(=N)N
inactive: [8] | [9] | [10] | [11] | [12] | [13] | [14] | Papain (Carica papaya)

c1ccc(C(NCc2cccnc2)(c2ccccc2)c2ccccc2)cc1
inactive: [8] | [9] | [10] | [11] | [12] | [13] | [14] | Papain (Carica papaya)

N[C@@H](CCCC(=O)O)C(=O)O
inactive: [8] | [9] | [10] | [11] | [12] | [13] | [14] | Papain (Carica papaya)

N[C@@H](Cc1ccc(F)cc1)C(=O)O
inactive: [8] | [9] | [10] | [11] | [12] | [13] | [14] | Papain (Carica papaya)

Cc1nc2n(c(=O)c1CCN1CCC(c3noc4cc(F)ccc34)CC1)CCCC2O (configuration not stated)
inactive: [8] | [9] | [10] | [11] | [12] | [13] | [14] | Papain (Carica papaya)

CCCN(CCc1ccccc1)C1CCc2c(O)cccc2C1 (configuration not stated)
inactive: [8] | [9] | [10] | [11] | [12] | [13] | [14] | Papain (Carica papaya)
